# In PubChem BioAssay:
# Several values for one entry are separate records, joined by “and”; a condition that tells them apart may be missing. Equal entries are not always repeated. Activity calls are given as the source filed them. Unless noted, no stated cut-off is given here; in the data, active means inhibition above about 80%; inactive means the rest.
# What was measured:
# [1] = galactose survival enhancers in mitochondrial complex I cybrids – cell-based, galactose medium, ATP luminescence, primary screen (AID 1645843;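 active means z-score of at least 1.8 in each of two replicates, scored against plate mean and spread of sample wells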;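 further: positive z means more ATP and so rescue of galactose-driven cybrid death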); conditions: complex I mutant cybrid cells, 72 h, stronger effect = higher value
# F380Y = assay: BK channel mutant inhibitors and activators – cell-based, U2OS BacMam, thallium flux, beta subunits, selectivity assay, profiling panel (AID 1259406;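 active means thallium flux through the channel raised or lowered by more than 3 SD from vehicle-only wells, actives on both sides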;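 further: initial slope of Thallos dye fluorescence rise after thallium is added; log ratio against the mean of 0.3% DMSO vehicle wells on the same plate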); conditions: U2OS BacMam BK variants, at 30 µM
# F380Y/beta1 = assay: as above; conditions: U2OS BacMam BK variants, at 30 µM
# [2] = molecular target: NAD(+) hydrolase SARM1 (Homo sapiens) (UniProt Q6SZW1); assay: blocking NAD cleavage by SARM1 SAM-TIR – cell lysate, NAD-Glo luminescence (AID 1508614;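 active means compound whose remaining NAD level is above about 45 nM, limit read from the data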); conditions: SAM-TIR HEK293T lysate NADase, at 1 µM, stronger effect = higher value
# [3] = growth inhibition, single agent or in combination, cell-based, chromothripsis tumors, cisplatin or BGB combos (AID 1671449); conditions: LFS_MB_P medulloblastoma cells;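 further: cells exposed for 96 hours; 0% = vehicle DMSO and 100% = killing by high DMSO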
# [4] = growth inhibition, single agent and combos, cell-based, chromothripsis tumors, cisplatin or BGB combos (AID 1671450); conditions: HDN33 neuroblastoma cells, stronger effect = higher value;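 further: cells exposed to compound for four days; 0% = vehicle DMSO and 100% = cell killing by high DMSO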
# [5] = growth inhibition, single agents and combos, ICB984, cell-based, cisplatin or BGB combos, synergistic combos for chromothripsis tumors (AID 1671451; call rule not given here;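 further: cells exposed for 96 hours before readout; 0% = vehicle DMSO and 100% = killing by high DMSO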); conditions: ICB984 medulloblastoma cells, drug combinations, stronger effect = higher value
# [6] = growth inhibition, single agents and combos, LFS_MB_1R, cell-based, cisplatin or BGB combos, synergistic combos for chromothripsis tumors (AID 1671452); conditions: LFS_MB_1R medulloblastoma cells, stronger effect = higher value;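 further: cells exposed for 96 hours before readout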
# [7] = growth inhibition, single agents and combos, HTB85, cell-based, BGB or cisplatin IC20 combos, synergistic combos for chromothripsis tumors (AID 1671453); conditions: HTB85 osteosarcoma cells, drug combinations, stronger effect = higher value;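 further: cells exposed for 96 hours before readout; 0% = vehicle DMSO and 100% = high DMSO killing control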
# [8] = growth inhibition, single agents and combos, CRL2098, cell-based, BGB or cisplatin IC20 combos, synergistic combos for chromothripsis tumors (AID 1671454); conditions: CRL2098 osteosarcoma cells, drug combinations, stronger effect = higher value;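 further: cells exposed for 96 h before readout; 0% = vehicle DMSO and 100% = killing by high DMSO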
# [9] = growth inhibition, single agents and combos, HD-MB03, cell-based, BGB or cisplatin IC20 combos, synergistic combos for chromothripsis tumors (AID 1671455; in the data active means inhibition above about 83%;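 further: 0% = vehicle DMSO and 100% = high DMSO as cytotoxic control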); conditions: HD-MB03 medulloblastoma cells, stronger effect = higher value
# [10] = growth inhibition, single agents and combos, UWB1.289, cell-based, BGB or cisplatin combos, synergistic combos for chromothripsis tumors (AID 1671456); conditions: UWB1.289 ovarian carcinoma cells, stronger effect = higher value;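 further: cells exposed to compound for four days; 0% = vehicle DMSO and 100% = killing by high DMSO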
# [11] = growth inhibition, single agents and combos, LFS_MB_2R, cell-based, cisplatin combos, synergistic combos for chromothripsis tumors (AID 1671457); conditions: LFS_MB_2R medulloblastoma cells, stronger effect = higher value;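 further: cells exposed to compound for four days before readout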
# [12] = growth inhibition, MDA-MB-436, cell-based, BGB or cisplatin combos, synergistic combos for chromothripsis tumors (AID 1671458; call rule not given here;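 further: cells exposed for 96 hours; 0% = vehicle DMSO and 100% = killing by high DMSO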); conditions: MDA-MB-436 breast carcinoma growth inhibition, drug combinations, stronger effect = higher value
# [13] = UWB1.289_BRCA1 ovarian cancer growth, cell-based, BGB or cisplatin combinations (AID 1671459); conditions: UWB1.289 BRCA1 ovarian carcinoma, drug combinations, stronger effect = higher value
# [14] = drug combination toxicity in non-malignant astrocytes – cell-based, BGB or cisplatin IC20 combos, cytotoxicity control for chromothriptic childhood tumor combination screen (AID 1671460); conditions: Human astrocytes, viability inhibition, drug combinations, at 0.5 µM, stronger effect = higher value;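 further: cells exposed to compounds for 96 hours before viability readout; 0% = vehicle and 100% = killing control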
# [15] = BT084 cell growth, single and combined drugs, ICGC_MB145, cisplatin and BGB IC40 combos (AID 1671461); conditions: BT084 medulloblastoma cells, drug combinations, stronger effect = higher value;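 further: cells exposed to drugs for 96 hours; 0% = vehicle DMSO and 100% = high DMSO full killing control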
# [16] = RCMB18 cell growth, single agent and combined, cisplatin and BGB IC40 combos (AID 1671462); conditions: RCMB18 medulloblastoma cells, stronger effect = higher value;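 further: cells exposed to compound for four days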
# [17] = CRL1545 cell growth, single agent and combined, cisplatin and BGB IC20 combos (AID 1671464); conditions: CRL1545 osteosarcoma cells, stronger effect = higher value;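 further: cells exposed to compound for 96 hours before readout; 0% = vehicle DMSO and 100% = high DMSO killing control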
# [18] = at 0.5 µM, stronger effect = higher value
# [19] = measured here: combination with BGB IC20, at 0.005 µM
# [20] = measured here: combination with BGB IC40, at 0.005 µM
# [21] = measured here: combination with BGB IC40, at 0.05 µM
# [22] = measured here: combination with cisplatin, at 0.5 µM, stronger effect = higher value
# [23] = measured here: combination with cisplatin, at 5 µM, stronger effect = higher value
# [24] = measured here: with BGB IC20 combination, at 0.5 µM
# [25] = measured here: with cisplatin IC20 combination, at 0.5 µM
# [26] = measured here: 5 uM single agent, at 5 µM
# [27] = measured here: combination with cisplatin, at 0.5 µM
# [28] = measured here: combination with cisplatin, at 5 µM
# [29] = measured here: with BGB IC20, at 0.5 µM
# [30] = measured here: with BGB IC20, at 5 µM
# [31] = measured here: with cisplatin IC20, at 0.5 µM
# Sequence of NAD(+) hydrolase SARM1 (Homo sapiens) (Q6SZW1 whole entry, looked up): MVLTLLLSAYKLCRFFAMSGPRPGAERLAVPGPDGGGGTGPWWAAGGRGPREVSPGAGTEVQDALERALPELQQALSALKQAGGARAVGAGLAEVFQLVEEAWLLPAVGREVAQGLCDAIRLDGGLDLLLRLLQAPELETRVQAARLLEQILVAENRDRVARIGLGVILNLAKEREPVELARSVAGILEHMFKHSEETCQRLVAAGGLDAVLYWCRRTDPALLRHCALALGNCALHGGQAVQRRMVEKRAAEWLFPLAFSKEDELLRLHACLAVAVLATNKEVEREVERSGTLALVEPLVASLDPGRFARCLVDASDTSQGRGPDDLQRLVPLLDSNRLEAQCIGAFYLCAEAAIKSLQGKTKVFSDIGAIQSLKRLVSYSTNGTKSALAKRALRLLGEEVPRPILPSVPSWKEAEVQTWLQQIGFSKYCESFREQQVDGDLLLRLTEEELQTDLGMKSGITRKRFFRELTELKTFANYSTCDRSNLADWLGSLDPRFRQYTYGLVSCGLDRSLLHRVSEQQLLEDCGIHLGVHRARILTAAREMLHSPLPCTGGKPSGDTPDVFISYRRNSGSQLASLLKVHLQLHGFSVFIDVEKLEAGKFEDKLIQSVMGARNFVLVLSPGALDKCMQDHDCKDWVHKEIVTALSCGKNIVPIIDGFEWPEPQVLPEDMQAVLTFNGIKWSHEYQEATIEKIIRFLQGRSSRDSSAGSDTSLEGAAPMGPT
compound,measurement,setting,value
O=C1Nc2ccc(Cl)cc2[C@@](C#CC2CC2)(C(F)(F)F)O1,z-score,[1],-1.77 (inactive) and -2 (inactive)
same,log fold change Tl+ flux,F380Y,0.0449 (inactive)
same,log fold change Tl+ flux,F380Y/beta1,0.167 (active)
CC(Oc1c(Cl)cccc1Cl)C1=NCCN1 (stereo not drawn),remaining NAD,[2],10 nM (inactive)
same,z-score,[1],0.71 (inactive) and 0.175 (inactive)
same,log fold change Tl+ flux,F380Y,0.00819 (inactive)
same,log fold change Tl+ flux,F380Y/beta1,-0.000881 (inactive)
O=C(NCCN1CCOCC1)c1ccc(Cl)cc1,z-score,[1],0.645 (inactive) and 0.32 (inactive)
same,log fold change Tl+ flux,F380Y,-0.0393 (inactive)
same,log fold change Tl+ flux,F380Y/beta1,-0.0206 (inactive)
CNNCc1ccc(C(=O)NC(C)C)cc1,remaining NAD,[2],10 nM (inactive)
same,z-score,[1],-0.975 (inactive) and 0.615 (inactive)
same,inhibition,[3]; [18],-4.96% (inactive) and -7.28% (inactive)
same,inhibition,[3]; [19],0.865% and -3.27%
same,inhibition,[3]; [20],4.15% and 7.38%
same,inhibition,[3]; [21],-4.16% and -2.23%
same,inhibition,[3]; [22],-13.4% and -33.1%
same,inhibition,[3]; [23],33.1% and 11.1%
same,inhibition,"[4]; BGB combo, at 5 µM",11.7% and 16.1%
same,inhibition,[4]; at 0.5 µM,10.7% (inactive) and 6.09% (inactive)
same,inhibition,"[4]; cisplatin combo, at 5 µM",11.5% and 15.1%
same,inhibition,[4]; [24],8.82% and -6.43%
same,inhibition,[4]; [25],7.54% and 20.8%
same,inhibition,"[4]; single agent, at 5 µM",17.8% and 2.31%
same,inhibition,"[5]; BGB IC20 combo, at 0.005 µM",9.83% and 1.87%
same,inhibition,"[5]; BGB IC40 combo, at 0.005 µM",-24.6% and -19.9%
same,inhibition,"[5]; BGB IC40 combo, at 0.05 µM",-27.1% and 7.42%
same,inhibition,[5]; at 0.5 µM,-17.4% (inactive) and -14% (inactive)
same,inhibition,"[5]; cisplatin combo, at 0.05 µM",-31.7% and 4.83%
same,inhibition,"[5]; cisplatin combo, at 0.5 µM",-11.9% and -3.72%
same,inhibition,"[5]; cisplatin combo, at 5 µM",2.16% and -28.3%
same,inhibition,[5]; [26],3.31% and -11.8%
same,inhibition,[6]; at 0.5 µM,9.11% (inactive) and -17.9% (inactive)
same,inhibition,[6]; [21],11.1% and -7.89%
same,inhibition,[6]; [27],9.64% and -15.3%
same,inhibition,[6]; [28],-32.2% and -1.85%
same,inhibition,[7]; at 0.5 µM,-1.94% (inactive) and -4.22% (inactive)
same,inhibition,[7]; [29],2.72% and -14.1%
same,inhibition,[7]; [30],4.14% and -30.2%
same,inhibition,[7]; [31],-5.46% and -13.6%
same,inhibition,"[7]; measured here: with cisplatin IC20, at 5 µM",-7.6% and -38.8%
same,inhibition,"[7]; single agent, at 5 µM",3.42% and -2.23%
same,inhibition,[8]; at 0.5 µM,3.58% (inactive) and -35.9% (inactive)
same,inhibition,"[8]; measured here: combination with BGB at IC20, at 0.5 µM",-18.3% and -64.1%
same,inhibition,"[8]; measured here: combination with cisplatin at IC20, at 0.5 µM",-1.94% and -14.9%
same,inhibition,[9]; at 0.5 µM,1.99% (inactive) and 3.37% (inactive)
same,inhibition,"[9]; measured here: combo with BGB at IC20, at 0.5 µM",-4.48% and 4.11%
same,inhibition,"[9]; measured here: combo with cisplatin at IC20, at 0.5 µM",6.48% and 0.786%
same,inhibition,[10]; at 0.5 µM,13% (inactive) and 7.15% (inactive)
same,inhibition,"[10]; measured here: inhibition with BGB combination, at 0.05 µM",3.19% and 1.17%
same,inhibition,"[10]; measured here: inhibition with cisplatin combination, at 0.05 µM",22.9% and 3.56%
same,inhibition,[11]; at 0.5 µM,14.1% (inactive) and 0.23% (inactive)
same,inhibition,[11]; [27],6.63% and -1.71%
same,inhibition,[11]; [28],15.9% and -32.2%
same,inhibition,[12]; at 0.5 µM,0.31% (inactive) and -0.08% (inactive)
same,inhibition,"[12]; measured here: BGB combination, at 0.5 µM",1.37% and 5.96%
same,inhibition,"[12]; measured here: BGB combination, at 5 µM",-3.48% and 5.4%
same,inhibition,"[12]; measured here: cisplatin combination, at 0.5 µM",0.65% and -2.59%
same,inhibition,"[12]; measured here: cisplatin combination, at 5 µM",-3.21% and 0.056%
same,inhibition,"[13]; BGB combination, concentration series, at 5 µM",-3.07% and 11.5%
same,inhibition,[13]; at 0.5 µM,8.92% (inactive) and 4.36% (inactive)
same,inhibition,"[13]; cisplatin combination, concentration series, at 5 µM",2.73% and 5.28%
same,inhibition,[14],-1.46% (inactive) and -4.45% (inactive)
same,inhibition,[14]; measured here: combo with BGB IC20,4.04% and -5.12%
same,inhibition,[14]; measured here: combo with cisplatin IC20,-5.05% and -7.38%
same,inhibition,[15]; at 0.5 µM,9.13% (inactive) and -8.81% (inactive)
same,inhibition,"[15]; cisplatin combination, at 0.5 µM",-8.59% and 0.014%
same,inhibition,"[15]; cisplatin combination, at 5 µM",13.7% and 11%
same,inhibition,"[15]; measured here: BGB IC40 combination 0.05 uM, at 0.05 µM",8.15% and 2.42%
same,inhibition,"[15]; single agent, at 5 µM",-0.995% and -8.33%
same,inhibition,[16]; at 0.5 µM,5.59% (inactive) and 7.58% (inactive)
same,inhibition,"[16]; cisplatin combo, at 5 µM",1.81% and -25.8%
same,inhibition,"[16]; measured here: BGB IC40 combination, at 0.05 µM",-9.15% and -22.9%
same,inhibition,[16]; [27],38.1% and 9.89%
same,inhibition,"[16]; single agent, at 5 µM",-25.5% and 7.57%
same,inhibition,[17]; at 0.5 µM,-9.96% (inactive) and 0.27% (inactive)
same,inhibition,[17]; [24],-28.2% and -29.3%
same,inhibition,[17]; [25],-2.5% and 13.1%
same,inhibition,"[17]; single agent, at 0.05 µM",-6% and -6.52%
same,inhibition,"[17]; single agent, at 5 µM",-28.8% and -29%
same,log fold change Tl+ flux,F380Y,-0.0305 (inactive)
same,log fold change Tl+ flux,F380Y/beta1,0.0168 (inactive)
CCc1c(C)[nH]c2c1C(=O)C(CN1CCOCC1)CC2 (stereo not drawn),z-score,[1],0.39 (inactive) and -0.105 (inactive)
same,log fold change Tl+ flux,F380Y,0.0409 (inactive)
same,log fold change Tl+ flux,F380Y/beta1,0.015 (inactive)
Cc1c(O)cccc1C(=O)N[C@@H](CSc1ccccc1)[C@H](O)CN1C[C@H]2CCCC[C@H]2C[C@H]1C(=O)NC(C)(C)C,z-score,[1],-1.03 (inactive) and -1.48 (inactive)
same,log fold change Tl+ flux,F380Y,0.0722 (inactive)
same,log fold change Tl+ flux,F380Y/beta1,0.0513 (inactive)
Cn1nnc2c(C(N)=O)ncn2c1=O,remaining NAD,[2],10 nM (inactive)
same,z-score,[1],-0.305 (inactive) and -0.09 (inactive) and 0.155 (inactive)
same,inhibition,[3]; [18],-17.4% (inactive) and 18.8% (inactive)
same,inhibition,[3]; [19],-10.2% and -21.6%
same,inhibition,[3]; [20],14.1% and -10.5%
same,inhibition,[3]; [21],2.17% and -11.4%
same,inhibition,[3]; [22],-29.5% and 9.38%
same,inhibition,[3]; [23],-24.1% and -22.5%
same,inhibition,"[4]; BGB combo, at 5 µM",22.2% and -9.06%
same,inhibition,[4]; at 0.5 µM,13.3% (inactive) and -1.85% (inactive)
same,inhibition,"[4]; cisplatin combo, at 5 µM",6.08% and -19.1%
same,inhibition,[4]; [24],17.6% and 6.04%
same,inhibition,[4]; [25],10.1% and -5.64%
same,inhibition,"[4]; single agent, at 5 µM",14.8% and -8.19%
same,inhibition,"[5]; BGB IC20 combo, at 0.005 µM",-9.22% and 1.55%
same,inhibition,"[5]; BGB IC40 combo, at 0.005 µM",-2.52% and -17.2%
same,inhibition,"[5]; BGB IC40 combo, at 0.05 µM",-13.6% and -3.32%
same,inhibition,[5]; at 0.5 µM,-14.5% (inactive) and -3.73% (inactive)
same,inhibition,"[5]; cisplatin combo, at 0.05 µM",-17.6% and -3.32%
same,inhibition,"[5]; cisplatin combo, at 0.5 µM",-0.899% and 2.38%
same,inhibition,"[5]; cisplatin combo, at 5 µM",-10.6% and -15.5%
same,inhibition,[5]; [26],10.8% and -28.4%
same,inhibition,[6]; at 0.5 µM,-13.9% (inactive) and 3.35% (inactive)
same,inhibition,[6]; [21],-9.42% and 8.49%
same,inhibition,[6]; [27],-8.99% and 3.26%
same,inhibition,[6]; [28],-56.8% and -3.5%
same,inhibition,[7]; at 0.5 µM,6.66% (inactive) and -23.3% (inactive)
same,inhibition,[7]; [29],9.09% and -44.6%
same,inhibition,[7]; [30],6.52% and -4.64%
same,inhibition,[7]; [31],-3.99% and -22.6%
